PubChem BioAssay AID602346 (Broad Institute, 2012)
Screen size: about 340,000 compounds; about 1,200 (0.35%) were called active. The sample holds actives, similar compounds and a random draw of the others, so the mix is not that of the screen. No stated cut-off is given here; in the data, active means inhibition above about 50% (passing the limit was not always enough); inconclusive means no clear call, values can overlap the other calls; inactive means below about 31%.

assay: HIV Vif self-association inhibitors, primary screen, imaging, HEK293T, single point (AID 602346); conditions: HEK293T cells, Vif self-association by quenched fluorescence, 24 h, at 7.49 µM, active compounds read high

Row | SMILES | inhibition
1 | COc1ccc(CC(N)c2csc(NC(=O)Cc3ccccc3)n2)cc1 (configuration not stated) | -11.3% (inactive)
2 | C=C(C)C(=O)O[C@H]1C/C(C)=C\C(=O)/C=C(\C)[C@H](O)[C@@H]2OC(=O)C(=C)[C@@H]21 | 136% (active)
3 | CC1(C)CC(=O)C=C(NCCCNC2CCCCC2)C1 | -5.64% (inactive)
4 | CCCCCCNC(=O)O[C@H]1CN(C(=O)OC(C)C)N(C(=O)OC(C)C)[C@@H]2CN(S(=O)(=O)c3ccc(C)cc3)C[C@]12O | -2.14% (inactive)
5 | CN(c1ccccc1)S(=O)(=O)c1cc(C(=O)Nc2nc3ccccc3[nH]2)ccc1Cl | -13.9% (inactive)
6 | CC(C)OCCCNc1ncnc2c1[nH]c1ccc(F)cc12 | 65.5% (active)
7 | CCOC(=O)C1=CCC(c2ccc(F)cc2)N(S(=O)(=O)c2ccc(C)cc2)C1 (configuration not stated) | 24.4% (inactive)
8 | COc1ccc(C(NC(=O)C2CCN(CCCc3ccccc3)CC2)c2cccs2)cc1 (configuration not stated) | 14.2% (inactive)
9 | COc1cccc(OCCOc2cccc(/C=N/n3cnnc3)c2)c1 | 11.7% (inactive)
10 | C/C(=N\NC(=O)c1ccc2ccccc2c1)c1cccnc1 | -7.71% (inactive)
11 | CC(=NNC(=O)c1ccc2nc[nH]c2c1)c1ccc(Br)cc1 | 63.5% (active)
12 | Cc1ccc(CCC(=O)Nc2ncc(Cc3cc(Cl)ccc3Cl)s2)o1 | 144% (active)
13 | O=C(COc1ccccc1Cl)Nc1ccccc1C(=O)NC1CC1 | -13.2% (inactive)
14 | COc1ccccc1C1C2=C(COC2=O)Nc2cc3c(cc21)OCO3 (configuration not stated) | 89.1% (active)
15 | Cc1ccc(CNC(=O)c2cccc3c2C(=O)c2ccc(N4CCC(C)CC4)cc2S3(=O)=O)cc1 | 111% (active)
16 | CC(=O)NC(Cc1c[nH]c2ccccc12)C(=O)NCCc1ccccc1 (configuration not stated) | 50.4% (active)
17 | C#Cc1ccc(NC(=O)C2(C)CCN2C(=O)Cc2ccc(-c3ccccc3)cc2)cc1 (configuration not stated) | -14.6% (inactive)
18 | COc1cccc(CNc2nc(NCc3ccccc3OC)nc3ccsc23)c1 | -2.52% (inactive)
19 | Cc1cccc(C(=O)NC2CCN(CC(=O)Nc3cccc(Cl)c3)CC2)c1 | -0.446% (inactive)
20 | FC(F)(F)c1nnc2ccc(N3CCN(c4ccccc4)CC3)nn12 | 19.6% (inactive)
21 | CCOC(=O)[C@H]1Nc2ccc(Cl)cc2[C@@H]2[C@H]1C1CC(c3ccccc31)N2C(=O)OCc1ccccc1 (some centres not stated) | 2.38% (inactive)

Row | SMILES | inhibition
22 | COc1ccc(NC2CCCN(C(=O)c3ccccc3-c3ncc[nH]3)C2)cc1 (configuration not stated) | 10.8% (inactive)
23 | Cc1cccnc1C(NC(=O)C1CCN(Cc2ccc(Cl)c(Cl)c2)CC1)c1ccc(Cl)cc1 (configuration not stated) | 11.5% (inactive)
24 | CNc1cncc(-c2ccc(NS(C)(=O)=O)cc2)n1 | 21.1% (inactive)
25 | N#Cc1cc([N+](=O)[O-])ccc1Oc1cccc(/C=N/NC(=O)c2ccc(Cl)cc2)c1 | -18.6% (inactive)
26 | COc1ccc(C(=O)N2CCCCC2c2cc(C(=O)Nc3ccccc3)no2)cc1 (configuration not stated) | 13.8% (inactive)
27 | NC1=CC(=O)C(=O)c2cccnc21 | -1.29% (inactive)
28 | CC(=O)Oc1ccc(Cn2c(C)c(C(=O)NCc3ccc(C#N)cc3)sc2=O)cc1 | 1.95% (inactive)
29 | C=C1C(=O)[C@]23C[C@H]1CCC2[C@@]1(C)C(C[C@@H]3O)[C@](C)(C(=O)O)CC[C@@H]1O (some centres not stated) | 12.6% (inactive)
30 | COc1ccc(C(c2nnnn2C2CCCC2)N2CCN(C/C=C/c3ccccc3)CC2)cc1 (configuration not stated) | 16.8% (inactive)
31 | O[C@H]1C[C@H](c2ccc(Cl)cc2)N(Cc2cccs2)C[C@@H]1n1cc(C2CC2)nn1 | -12.7% (inactive)
32 | COc1ccc(-c2nc3cnccn3c2NC2CCCCC2)cc1-c1cccc(Cl)c1 | 51.8% (active)
33 | COc1ccc(CC(N)c2csc(NC(=O)Nc3ccc(C(C)C)cc3)n2)cc1 (configuration not stated) | -7.74% (inactive)
34 | CC(C)Oc1cc(F)ccc1-c1cc(C(=O)Nc2cccc(Cl)c2)[nH]n1 | -9.5% (inactive)
35 | CN1CCN(/N=C/c2ccc(-c3ccc([N+](=O)[O-])cc3)o2)CC1 | -7.47% (inactive)
36 | O=C(O)c1ccccc1-c1ccccc1C(=O)Nc1nccs1 | 13.1% (inactive)
37 | Oc1cccc2cc(-c3ccncc3)cnc12 | 11.1% (inactive)
38 | Cc1ccc(CNC(=O)c2ccc3c(c2)S(=O)(=O)c2ccccc2C3=O)cc1 | 5.37% (inactive)
39 | Cc1cc(C)cc(C(=O)NCCN2CCOCC2)c1 | -5.07% (inactive)
40 | CCc1nc2ccc(C(=O)Nc3cc(-c4ccccc4)ccc3OC)cn2c1N(CC)CC(=O)N(C)C | -11.6% (inactive)
41 | O=C(CCc1ccc(O)cc1)NN=Cc1cc(Br)ccc1O | -6.15% (inactive)
42 | COc1cccc(-n2c(SCC(=O)c3c[nH]c4ccccc34)nc3ccccc3c2=O)c1 | -2.01% (inactive)
